The target in assay [1] is T1, Serine/threonine-protein kinase TBK1 (Homo sapiens) (UniProt Q9UHD2).
T1 sequence (whole entry): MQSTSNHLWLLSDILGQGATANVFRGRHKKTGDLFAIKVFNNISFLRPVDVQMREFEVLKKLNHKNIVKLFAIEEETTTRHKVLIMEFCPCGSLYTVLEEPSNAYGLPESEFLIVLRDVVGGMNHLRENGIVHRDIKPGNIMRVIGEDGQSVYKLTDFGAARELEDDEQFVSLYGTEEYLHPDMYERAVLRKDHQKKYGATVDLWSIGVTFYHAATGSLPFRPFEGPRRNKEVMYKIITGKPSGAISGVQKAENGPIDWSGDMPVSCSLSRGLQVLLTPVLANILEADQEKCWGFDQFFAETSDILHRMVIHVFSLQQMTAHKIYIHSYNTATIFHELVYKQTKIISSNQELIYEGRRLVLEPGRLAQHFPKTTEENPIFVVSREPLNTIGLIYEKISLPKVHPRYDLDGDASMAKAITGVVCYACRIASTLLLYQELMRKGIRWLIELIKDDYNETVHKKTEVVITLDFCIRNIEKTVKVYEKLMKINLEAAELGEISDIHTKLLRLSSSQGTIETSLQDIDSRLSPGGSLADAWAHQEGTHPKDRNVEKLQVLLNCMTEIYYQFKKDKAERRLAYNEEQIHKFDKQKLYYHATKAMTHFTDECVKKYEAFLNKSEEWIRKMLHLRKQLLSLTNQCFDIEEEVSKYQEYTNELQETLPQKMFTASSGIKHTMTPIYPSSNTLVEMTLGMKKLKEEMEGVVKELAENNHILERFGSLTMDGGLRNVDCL
Conditions: at 10 µM.

Assay [2] deals with T2, TGF-beta receptor type-1 (Homo sapiens) (UniProt P36897).
T2 sequence (whole entry): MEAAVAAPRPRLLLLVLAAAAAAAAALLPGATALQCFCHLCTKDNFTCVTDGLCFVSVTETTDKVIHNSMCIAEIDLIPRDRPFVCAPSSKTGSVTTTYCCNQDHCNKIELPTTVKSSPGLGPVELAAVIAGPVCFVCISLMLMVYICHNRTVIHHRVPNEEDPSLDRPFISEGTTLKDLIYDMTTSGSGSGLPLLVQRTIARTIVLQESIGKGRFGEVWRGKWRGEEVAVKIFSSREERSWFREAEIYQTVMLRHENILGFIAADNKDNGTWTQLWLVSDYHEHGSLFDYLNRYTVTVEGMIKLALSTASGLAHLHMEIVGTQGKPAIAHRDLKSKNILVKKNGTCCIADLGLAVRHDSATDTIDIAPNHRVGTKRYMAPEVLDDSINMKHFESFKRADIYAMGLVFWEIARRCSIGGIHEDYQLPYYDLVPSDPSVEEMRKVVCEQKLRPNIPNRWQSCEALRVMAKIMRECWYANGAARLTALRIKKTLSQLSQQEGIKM
To be noted: at 1 µM.

Assay [3] has as its target T2, TGF-beta receptor type-1 (Homo sapiens). Conditions: at 10 µM.
The target in assay [4] is Insulin-like growth factor 1 receptor (Homo sapiens) (UniProt P08069). To be noted: at 1 µM.
Sequence of Insulin-like growth factor 1 receptor (Homo sapiens) (P08069 31-736 limits assumed): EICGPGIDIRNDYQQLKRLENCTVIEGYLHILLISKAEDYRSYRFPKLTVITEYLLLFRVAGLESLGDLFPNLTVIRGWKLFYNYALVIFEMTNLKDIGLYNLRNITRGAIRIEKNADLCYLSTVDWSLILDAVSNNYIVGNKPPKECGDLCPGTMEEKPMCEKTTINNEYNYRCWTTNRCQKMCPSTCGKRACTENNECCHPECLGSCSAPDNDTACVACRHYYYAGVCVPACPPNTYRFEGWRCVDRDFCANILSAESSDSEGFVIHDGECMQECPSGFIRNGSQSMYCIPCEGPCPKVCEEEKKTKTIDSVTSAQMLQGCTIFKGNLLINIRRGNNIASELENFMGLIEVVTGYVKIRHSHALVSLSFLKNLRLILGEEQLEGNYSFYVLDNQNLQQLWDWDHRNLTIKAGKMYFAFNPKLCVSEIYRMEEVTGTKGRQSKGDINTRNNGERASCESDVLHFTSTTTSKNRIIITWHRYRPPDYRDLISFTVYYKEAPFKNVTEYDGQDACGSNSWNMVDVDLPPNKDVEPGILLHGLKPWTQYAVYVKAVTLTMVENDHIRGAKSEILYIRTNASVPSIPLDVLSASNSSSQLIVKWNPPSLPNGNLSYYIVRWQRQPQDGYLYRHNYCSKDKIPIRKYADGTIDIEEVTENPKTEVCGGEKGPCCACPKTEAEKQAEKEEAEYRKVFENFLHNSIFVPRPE
Sequence of Insulin-like growth factor 1 receptor (Homo sapiens) (P08069 741-1367 limits assumed): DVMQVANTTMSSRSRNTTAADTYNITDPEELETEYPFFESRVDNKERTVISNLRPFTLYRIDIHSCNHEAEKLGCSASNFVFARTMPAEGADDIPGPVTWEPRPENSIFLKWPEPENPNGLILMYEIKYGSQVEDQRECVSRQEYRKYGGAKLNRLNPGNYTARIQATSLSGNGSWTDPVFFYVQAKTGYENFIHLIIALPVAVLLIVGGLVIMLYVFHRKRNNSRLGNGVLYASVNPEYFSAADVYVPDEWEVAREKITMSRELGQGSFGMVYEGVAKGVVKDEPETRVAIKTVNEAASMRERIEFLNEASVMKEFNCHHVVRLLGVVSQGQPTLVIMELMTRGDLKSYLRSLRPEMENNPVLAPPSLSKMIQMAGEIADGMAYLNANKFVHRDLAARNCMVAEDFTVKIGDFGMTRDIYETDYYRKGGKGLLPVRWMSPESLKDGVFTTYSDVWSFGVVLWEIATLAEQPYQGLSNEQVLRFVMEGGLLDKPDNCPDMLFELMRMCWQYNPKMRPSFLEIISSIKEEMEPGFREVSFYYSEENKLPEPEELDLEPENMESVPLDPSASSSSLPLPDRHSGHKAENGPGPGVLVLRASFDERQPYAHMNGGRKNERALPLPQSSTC
Assay [5] has the same target. To be noted: at 10 µM.
The target in assay [6] is T3, Inhibitor of nuclear factor kappa-B kinase subunit alpha (Homo sapiens) (UniProt O15111).
T3 sequence (whole entry): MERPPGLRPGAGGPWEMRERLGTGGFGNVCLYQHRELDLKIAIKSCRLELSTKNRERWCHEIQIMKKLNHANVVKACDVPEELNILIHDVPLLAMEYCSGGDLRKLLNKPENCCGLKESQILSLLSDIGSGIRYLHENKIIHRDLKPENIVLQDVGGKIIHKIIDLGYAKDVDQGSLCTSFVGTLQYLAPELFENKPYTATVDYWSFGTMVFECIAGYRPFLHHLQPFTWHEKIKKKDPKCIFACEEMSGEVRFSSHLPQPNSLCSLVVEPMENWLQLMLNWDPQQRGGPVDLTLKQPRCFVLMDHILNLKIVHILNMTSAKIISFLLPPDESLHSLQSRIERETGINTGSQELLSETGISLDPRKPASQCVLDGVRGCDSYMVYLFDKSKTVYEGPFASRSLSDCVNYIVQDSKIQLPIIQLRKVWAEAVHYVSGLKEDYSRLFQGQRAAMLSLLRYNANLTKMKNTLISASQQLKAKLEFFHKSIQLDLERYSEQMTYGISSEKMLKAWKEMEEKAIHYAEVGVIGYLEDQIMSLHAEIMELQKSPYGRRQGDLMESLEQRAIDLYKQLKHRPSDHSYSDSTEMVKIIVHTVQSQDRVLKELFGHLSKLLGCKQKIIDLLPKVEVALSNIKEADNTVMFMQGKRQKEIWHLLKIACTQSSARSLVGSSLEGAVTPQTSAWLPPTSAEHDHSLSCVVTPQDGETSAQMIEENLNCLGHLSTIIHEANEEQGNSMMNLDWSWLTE
To be noted: at 1 µM.

The target of assay [7] is T3, Inhibitor of nuclear factor kappa-B kinase subunit alpha (Homo sapiens). To be noted: at 10 µM.
For assay [8], the target named is T4, Inhibitor of nuclear factor kappa-B kinase subunit beta (Homo sapiens) (UniProt O14920).
T4 sequence (whole entry): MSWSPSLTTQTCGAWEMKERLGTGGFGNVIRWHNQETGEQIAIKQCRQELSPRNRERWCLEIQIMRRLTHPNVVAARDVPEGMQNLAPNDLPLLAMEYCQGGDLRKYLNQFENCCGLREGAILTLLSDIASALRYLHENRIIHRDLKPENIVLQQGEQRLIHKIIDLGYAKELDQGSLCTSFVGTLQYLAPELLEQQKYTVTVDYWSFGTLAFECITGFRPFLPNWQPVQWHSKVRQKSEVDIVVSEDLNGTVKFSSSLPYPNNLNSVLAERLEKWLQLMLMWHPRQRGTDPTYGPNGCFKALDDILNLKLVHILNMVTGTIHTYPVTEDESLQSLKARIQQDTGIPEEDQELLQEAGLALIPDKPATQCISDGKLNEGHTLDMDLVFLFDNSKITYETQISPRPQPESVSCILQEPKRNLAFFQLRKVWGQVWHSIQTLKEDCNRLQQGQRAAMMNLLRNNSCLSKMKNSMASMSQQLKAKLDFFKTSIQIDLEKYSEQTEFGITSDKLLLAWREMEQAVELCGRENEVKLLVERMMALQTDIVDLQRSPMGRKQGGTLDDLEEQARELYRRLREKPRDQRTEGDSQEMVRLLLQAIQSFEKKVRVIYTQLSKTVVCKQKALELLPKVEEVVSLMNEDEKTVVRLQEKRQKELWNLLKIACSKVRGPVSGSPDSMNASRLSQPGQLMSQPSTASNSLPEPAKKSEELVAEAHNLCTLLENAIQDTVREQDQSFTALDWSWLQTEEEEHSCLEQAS
To be noted: at 1 µM.

In assay [9] the target is T4, Inhibitor of nuclear factor kappa-B kinase subunit beta (Homo sapiens). To be noted: at 10 µM.
Assay [10] addresses Insulin receptor (Homo sapiens) (UniProt P06213). To be noted: at 1 µM.

SMILES strings stand for the structures.

Sequence of Insulin receptor (Homo sapiens) (P06213 28-758 limits assumed): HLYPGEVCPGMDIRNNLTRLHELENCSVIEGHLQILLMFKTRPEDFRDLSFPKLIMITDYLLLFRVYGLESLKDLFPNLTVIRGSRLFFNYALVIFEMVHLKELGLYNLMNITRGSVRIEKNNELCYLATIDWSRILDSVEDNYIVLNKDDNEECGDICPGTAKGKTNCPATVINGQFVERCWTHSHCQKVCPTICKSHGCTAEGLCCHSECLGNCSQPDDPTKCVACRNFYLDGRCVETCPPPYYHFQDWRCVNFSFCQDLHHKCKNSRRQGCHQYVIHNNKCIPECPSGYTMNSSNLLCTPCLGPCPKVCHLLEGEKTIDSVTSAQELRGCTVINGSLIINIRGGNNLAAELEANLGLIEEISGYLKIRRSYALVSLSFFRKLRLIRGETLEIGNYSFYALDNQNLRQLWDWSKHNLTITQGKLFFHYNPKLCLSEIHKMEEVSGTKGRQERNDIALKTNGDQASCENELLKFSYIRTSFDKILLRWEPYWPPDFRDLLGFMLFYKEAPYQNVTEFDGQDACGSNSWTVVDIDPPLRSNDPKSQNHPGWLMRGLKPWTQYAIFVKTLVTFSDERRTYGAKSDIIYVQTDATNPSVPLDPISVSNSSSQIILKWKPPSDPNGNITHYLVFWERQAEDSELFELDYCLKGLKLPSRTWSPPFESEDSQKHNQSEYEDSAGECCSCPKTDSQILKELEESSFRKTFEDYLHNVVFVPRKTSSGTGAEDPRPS
Sequence of Insulin receptor (Homo sapiens) (P06213 763-1382 limits assumed): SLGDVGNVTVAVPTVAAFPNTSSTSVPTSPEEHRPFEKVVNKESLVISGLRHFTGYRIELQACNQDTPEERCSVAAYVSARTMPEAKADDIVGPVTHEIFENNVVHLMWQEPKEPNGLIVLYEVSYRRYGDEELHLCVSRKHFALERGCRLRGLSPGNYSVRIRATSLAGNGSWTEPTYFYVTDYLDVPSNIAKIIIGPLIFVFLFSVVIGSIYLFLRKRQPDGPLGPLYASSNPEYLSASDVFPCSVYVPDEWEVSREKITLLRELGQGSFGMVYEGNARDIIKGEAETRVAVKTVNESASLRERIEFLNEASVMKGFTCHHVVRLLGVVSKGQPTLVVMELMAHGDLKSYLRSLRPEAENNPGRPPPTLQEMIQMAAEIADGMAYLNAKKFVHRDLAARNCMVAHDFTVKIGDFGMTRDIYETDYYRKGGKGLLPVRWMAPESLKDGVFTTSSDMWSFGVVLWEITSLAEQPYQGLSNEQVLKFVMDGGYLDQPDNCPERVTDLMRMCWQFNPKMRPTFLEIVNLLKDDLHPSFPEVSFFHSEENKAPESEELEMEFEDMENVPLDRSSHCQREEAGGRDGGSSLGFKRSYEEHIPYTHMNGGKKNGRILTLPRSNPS

The term residual activity denotes the signal under treatment as a percentage of the control signal. As to `Cn1nc2c3c(cccc31)C(=O)c1ccccc1-2`, the residual activity in [1] is 55%; in assay [2] it was 85%; in assay [3] it was 76%; in [4] it was 89%; in assay [5], 99%; in assay [6], 110%. Further, the residual activity is 82% in [7], 100% in assay [8], 87% in assay [9] and 94% in assay [10].

Source of the values: ChEMBL document CHEMBL2218924, “A broad activity screen in support of a chemogenomic map for kinase signalling research and drug discovery” (Biochem J, 2013).
